Sequences and labels used below:
B1: ACUCCUU (DNA:RNA)
RNA: GGGAGACCGGAAUUCAGAUUGUCCACUCCUUUUAAAUCCCGUCGUAGCCACCA
DNA 1: CAATCTGAATTCCGGTCTCCC
DNA 2: TGGTGGCTACGACGGGATT
B2: UUGUUCC (DNA:RNA)
RNA: GGGAGACCGGAAUUCAGAUUGUCCUUGUUCCUUAAAUCCCGUCGUAGCCACCA
DNA 1: CAATCTGAATTCCGGTCTCCC
DNA 2: TGGTGGCTACGACGGGATT
B3: AAAUGUA (DNA:RNA)
RNA: B1 RNA with C26A, U27A, C28U, C29G, U31A
DNA 1: CAATCTGAATTCCGGTCTCCC
DNA 2: TGGTGGCTACGACGGGATT
B4: CGUAUUA (DNA:RNA)
RNA: B1 RNA with A25C, C26G, C28A, C29U, U31A
DNA 1: CAATCTGAATTCCGGTCTCCC
DNA 2: TGGTGGCTACGACGGGATT
B5: AUGUGAG (DNA:RNA)
RNA: B2 RNA with U25A, U29G, C30A, C31G
DNA 1: CAATCTGAATTCCGGTCTCCC
DNA 2: TGGTGGCTACGACGGGATT
B6: GAUAGGC (DNA:RNA)
RNA: B1 RNA with A25G, C26A, C28A, C29G, U30G, U31C
DNA 1: CAATCTGAATTCCGGTCTCCC
DNA 2: TGGTGGCTACGACGGGATT
B7: AAGUUCU (DNA:RNA)
RNA: B2 RNA with U25A, U26A, C31U
DNA 1: CAATCTGAATTCCGGTCTCCC
DNA 2: TGGTGGCTACGACGGGATT
B8: UGUGAUC (DNA:RNA)
RNA: B1 RNA with A25U, C26G, C28G, C29A, U31C
DNA 1: CAATCTGAATTCCGGTCTCCC
DNA 2: TGGTGGCTACGACGGGATT
B9: UGAUCUG (DNA:RNA)
RNA: B1 RNA with A25U, C26G, U27A, C28U, U31G
DNA 1: CAATCTGAATTCCGGTCTCCC
DNA 2: TGGTGGCTACGACGGGATT
B10: UGUGUGA (DNA:RNA)
RNA: B2 RNA with U26G, G27U, U28G, C30G, C31A
DNA 1: CAATCTGAATTCCGGTCTCCC
DNA 2: TGGTGGCTACGACGGGATT
B11: CGUGAUC (DNA:RNA)
RNA: B1 RNA with A25C, C26G, C28G, C29A, U31C
DNA 1: CAATCTGAATTCCGGTCTCCC
DNA 2: TGGTGGCTACGACGGGATT
B12: CGUGAUG (DNA:RNA)
RNA: B1 RNA with A25C, C26G, C28G, C29A, U31G
DNA 1: CAATCTGAATTCCGGTCTCCC
DNA 2: TGGTGGCTACGACGGGATT
B13: UGUGAUG (DNA:RNA)
RNA: B1 RNA with A25U, C26G, C28G, C29A, U31G
DNA 1: CAATCTGAATTCCGGTCTCCC
DNA 2: TGGTGGCTACGACGGGATT
B14: GCGAGGG (DNA:RNA)
RNA: B1 RNA with A25G, U27G, C28A, C29G, U30G, U31G
DNA 1: CAATCTGAATTCCGGTCTCCC
DNA 2: TGGTGGCTACGACGGGATT
B15: GUCAGAC (DNA:RNA)
RNA: B2 RNA with U25G, G27C, U28A, U29G, C30A
DNA 1: CAATCTGAATTCCGGTCTCCC
DNA 2: TGGTGGCTACGACGGGATT
B16: CAAGAAC (DNA:RNA)
RNA: B2 RNA with U25C, U26A, G27A, U28G, U29A, C30A
DNA 1: CAATCTGAATTCCGGTCTCCC
DNA 2: TGGTGGCTACGACGGGATT
B17: UCGGUAA (DNA:RNA)
RNA: B2 RNA with U26C, U28G, C30A, C31A
DNA 1: CAATCTGAATTCCGGTCTCCC
DNA 2: TGGTGGCTACGACGGGATT
B18: CUCCUAG (DNA:RNA)
RNA: B2 RNA with U25C, G27C, U28C, C30A, C31G
DNA 1: CAATCTGAATTCCGGTCTCCC
DNA 2: TGGTGGCTACGACGGGATT
B19: AUUGUGA (DNA:RNA)
RNA: B1 RNA with C26U, C28G, C29U, U30G, U31A
DNA 1: CAATCTGAATTCCGGTCTCCC
DNA 2: TGGTGGCTACGACGGGATT
B20: GUAUCUC (DNA:RNA)
RNA: B2 RNA with U25G, G27A, U29C, C30U
DNA 1: CAATCTGAATTCCGGTCTCCC
DNA 2: TGGTGGCTACGACGGGATT
B21: GUGUAUC (DNA:RNA)
RNA: B2 RNA with U25G, U29A, C30U
DNA 1: CAATCTGAATTCCGGTCTCCC
DNA 2: TGGTGGCTACGACGGGATT
B22: CCGUAUC (DNA:RNA)
RNA: B2 RNA with U25C, U26C, U29A, C30U
DNA 1: CAATCTGAATTCCGGTCTCCC
DNA 2: TGGTGGCTACGACGGGATT
B23: UUGUAUC (DNA:RNA)
RNA: B2 RNA with U29A, C30U
DNA 1: CAATCTGAATTCCGGTCTCCC
DNA 2: TGGTGGCTACGACGGGATT
B24: UAUCUUG (DNA:RNA)
RNA: B1 RNA with A25U, C26A, C29U, U31G
DNA 1: CAATCTGAATTCCGGTCTCCC
DNA 2: TGGTGGCTACGACGGGATT
B25: GCGUAUC (DNA:RNA)
RNA: B2 RNA with U25G, U26C, U29A, C30U
DNA 1: CAATCTGAATTCCGGTCTCCC
DNA 2: TGGTGGCTACGACGGGATT
B26: CAAGCAG (DNA:RNA)
RNA: B1 RNA with A25C, C26A, U27A, C28G, U30A, U31G
DNA 1: CAATCTGAATTCCGGTCTCCC
DNA 2: TGGTGGCTACGACGGGATT
B27: CACGUCU (DNA:RNA)
RNA: B2 RNA with U25C, U26A, G27C, U28G, C31U
DNA 1: CAATCTGAATTCCGGTCTCCC
DNA 2: TGGTGGCTACGACGGGATT
B28: UGGGGGA (DNA:RNA)
RNA: B2 RNA with U26G, U28G, U29G, C30G, C31A
DNA 1: CAATCTGAATTCCGGTCTCCC
DNA 2: TGGTGGCTACGACGGGATT
B29: UGGAUUU (DNA:RNA)
RNA: B2 RNA with U26G, U28A, C30U, C31U
DNA 1: CAATCTGAATTCCGGTCTCCC
DNA 2: TGGTGGCTACGACGGGATT
B30: UGCGAUC (DNA:RNA)
RNA: B2 RNA with U26G, G27C, U28G, U29A, C30U
DNA 1: CAATCTGAATTCCGGTCTCCC
DNA 2: TGGTGGCTACGACGGGATT
B31: CUGGAGA (DNA:RNA)
RNA: B2 RNA with U25C, U28G, U29A, C30G, C31A
DNA 1: CAATCTGAATTCCGGTCTCCC
DNA 2: TGGTGGCTACGACGGGATT
B32: UGCGCGA (DNA:RNA)
RNA: B1 RNA with A25U, C26G, U27C, C28G, U30G, U31A
DNA 1: CAATCTGAATTCCGGTCTCCC
DNA 2: TGGTGGCTACGACGGGATT
B33: CGGAUGU (DNA:RNA)
RNA: B2 RNA with U25C, U26G, U28A, C30G, C31U
DNA 1: CAATCTGAATTCCGGTCTCCC
DNA 2: TGGTGGCTACGACGGGATT
B34: UGGGAUG (DNA:RNA)
RNA: B2 RNA with U26G, U28G, U29A, C30U, C31G
DNA 1: CAATCTGAATTCCGGTCTCCC
DNA 2: TGGTGGCTACGACGGGATT
B35: CUGGAUG (DNA:RNA)
RNA: B2 RNA with U25C, U28G, U29A, C30U, C31G
DNA 1: CAATCTGAATTCCGGTCTCCC
DNA 2: TGGTGGCTACGACGGGATT
B36: UGGGAGA (DNA:RNA)
RNA: B2 RNA with U26G, U28G, U29A, C30G, C31A
DNA 1: CAATCTGAATTCCGGTCTCCC
DNA 2: TGGTGGCTACGACGGGATT
B37: CCCUGGA (DNA:RNA)
RNA: B1 RNA with A25C, U27C, C28U, C29G, U30G, U31A
DNA 1: CAATCTGAATTCCGGTCTCCC
DNA 2: TGGTGGCTACGACGGGATT
B38: UGCGAUG (DNA:RNA)
RNA: B1 RNA with A25U, C26G, U27C, C28G, C29A, U31G
DNA 1: CAATCTGAATTCCGGTCTCCC
DNA 2: TGGTGGCTACGACGGGATT
B39: UGGAUGU (DNA:RNA)
RNA: B2 RNA with U26G, U28A, C30G, C31U
DNA 1: CAATCTGAATTCCGGTCTCCC
DNA 2: TGGTGGCTACGACGGGATT

Numbering of substitutions follows the chain as printed; changes in the protein carry UniProt numbers. The full ranking holds about 16,000 sequences; the median of “ka relative to ugcaugu” is about 0.096, and the highest 2% start at about 0.35. Only a selection was taken, and the highest values are over-represented in it overall.

The target in the assay is T1, RBFOX1 RRM RbFoxmut (Fox-RRM*) (Homo sapiens, UniProt Q9NWB1 109-208, R118D;E147R;N151S;E152T).
T1 sequence: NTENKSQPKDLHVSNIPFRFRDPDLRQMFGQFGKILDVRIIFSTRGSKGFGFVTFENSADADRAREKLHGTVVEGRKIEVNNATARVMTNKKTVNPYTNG
Description: EMSA; HiTS-Eq, 1 nM pool, 10 min; buffer printed only for the single-RNA assays: 10 mM Tris pH 7.5, 150 mM NaCl, 3.4 mM EDTA, 0.001% NP-40, 30 C. Conditions: tags: His6 N-terminal (pET28a); label: 5' 32P. An outline of the steps:
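These values rest on relative association constants, computed from read-count changes of each RNA species versus the control reaction and normalised to the cognate motif. Reads came from free RNA recovered by 8% native PAGE after purified RbFox RRM (wild type or mutant) at increasing concentrations was equilibrated for 10 min in 50 µL with 1 nM of a 5′-radiolabelled pool with 7 randomized nucleotides and DNA-annealed flanks.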
Take B1: the binding signal is 0.0436 KA relative to UGCAUGU. Take B2: the binding signal was 0.104 KA relative to UGCAUGU. B3: the binding signal is 0.166 KA relative to UGCAUGU. The same measure for B4: 0.126 KA relative to UGCAUGU; for B5: 0.17 KA relative to UGCAUGU.

Take B6: the binding signal is 0.0824 KA relative to UGCAUGU. Consider B7, for which the binding signal is 0.0763 KA relative to UGCAUGU. For B8 the value was 0.395 KA relative to UGCAUGU. B9: the binding signal is 0.0664 KA relative to UGCAUGU.

As for B10, the binding signal was 0.209 KA relative to UGCAUGU. Take B11: the binding signal is 0.118 KA relative to UGCAUGU.

For B12, the binding signal is 0.268 KA relative to UGCAUGU.

Consider B13, for which the binding signal was 1.01 KA relative to UGCAUGU.

B14: the binding signal is 0.0739 KA relative to UGCAUGU. B15: the binding signal is 0.0721 KA relative to UGCAUGU. For B16, the binding signal was 0.106 KA relative to UGCAUGU.

Take B17: the binding signal was 0.133 KA relative to UGCAUGU.

Take B18: the binding signal was 0.0819 KA relative to UGCAUGU. With B19, the binding signal was 0.0934 KA relative to UGCAUGU. On to B20, for which the binding signal is 0.0751 KA relative to UGCAUGU.

Take B21: the binding signal is 0.424 KA relative to UGCAUGU. B22: the binding signal was 0.163 KA relative to UGCAUGU. As to B23, the binding signal was 0.523 KA relative to UGCAUGU. On to B24, for which the binding signal is 0.0958 KA relative to UGCAUGU.

B25: the binding signal is 0.194 KA relative to UGCAUGU. As for B26, the binding signal was 0.0856 KA relative to UGCAUGU.

As for B27, the binding signal was 0.0849 KA relative to UGCAUGU. For the molecule B28, the binding signal was 0.102 KA relative to UGCAUGU.

For B29, the binding signal was 0.0654 KA relative to UGCAUGU. For B30 the value was 0.286 KA relative to UGCAUGU; for B31, 0.0675 KA relative to UGCAUGU.

As for B32, the binding signal is 0.0898 KA relative to UGCAUGU. Take B33: the binding signal is 0.281 KA relative to UGCAUGU. Turning to B34, the binding signal is 0.691 KA relative to UGCAUGU. B35: the binding signal is 0.646 KA relative to UGCAUGU. For B36, the binding signal is 0.137 KA relative to UGCAUGU. Take B37: the binding signal is 0.0858 KA relative to UGCAUGU. As to B38, the binding signal was 0.493 KA relative to UGCAUGU. B39: the binding signal is 0.756 KA relative to UGCAUGU.

Values taken from paper PMC9911399, “Two distinct binding modes provide the RNA-binding protein RbFox with extraordinary sequence specificity”.
